The whole screen tested about 310,000 compounds, of which about 14,000 (4.5%) showed an effect of 50% or more. The effect is printed as a negative number. The list comes from a sample in which strong results are over-represented; it also holds similar structures and randomly drawn compounds.
biological target: human ether-à-go-go-related gene (hERG) potassium channel (human, UniProt Q12809); experiment: primary screen, population patch clamp on CHO cells stably expressing hERG; higher = less effect of the substance
Sequence (Q12809 whole entry, looked up): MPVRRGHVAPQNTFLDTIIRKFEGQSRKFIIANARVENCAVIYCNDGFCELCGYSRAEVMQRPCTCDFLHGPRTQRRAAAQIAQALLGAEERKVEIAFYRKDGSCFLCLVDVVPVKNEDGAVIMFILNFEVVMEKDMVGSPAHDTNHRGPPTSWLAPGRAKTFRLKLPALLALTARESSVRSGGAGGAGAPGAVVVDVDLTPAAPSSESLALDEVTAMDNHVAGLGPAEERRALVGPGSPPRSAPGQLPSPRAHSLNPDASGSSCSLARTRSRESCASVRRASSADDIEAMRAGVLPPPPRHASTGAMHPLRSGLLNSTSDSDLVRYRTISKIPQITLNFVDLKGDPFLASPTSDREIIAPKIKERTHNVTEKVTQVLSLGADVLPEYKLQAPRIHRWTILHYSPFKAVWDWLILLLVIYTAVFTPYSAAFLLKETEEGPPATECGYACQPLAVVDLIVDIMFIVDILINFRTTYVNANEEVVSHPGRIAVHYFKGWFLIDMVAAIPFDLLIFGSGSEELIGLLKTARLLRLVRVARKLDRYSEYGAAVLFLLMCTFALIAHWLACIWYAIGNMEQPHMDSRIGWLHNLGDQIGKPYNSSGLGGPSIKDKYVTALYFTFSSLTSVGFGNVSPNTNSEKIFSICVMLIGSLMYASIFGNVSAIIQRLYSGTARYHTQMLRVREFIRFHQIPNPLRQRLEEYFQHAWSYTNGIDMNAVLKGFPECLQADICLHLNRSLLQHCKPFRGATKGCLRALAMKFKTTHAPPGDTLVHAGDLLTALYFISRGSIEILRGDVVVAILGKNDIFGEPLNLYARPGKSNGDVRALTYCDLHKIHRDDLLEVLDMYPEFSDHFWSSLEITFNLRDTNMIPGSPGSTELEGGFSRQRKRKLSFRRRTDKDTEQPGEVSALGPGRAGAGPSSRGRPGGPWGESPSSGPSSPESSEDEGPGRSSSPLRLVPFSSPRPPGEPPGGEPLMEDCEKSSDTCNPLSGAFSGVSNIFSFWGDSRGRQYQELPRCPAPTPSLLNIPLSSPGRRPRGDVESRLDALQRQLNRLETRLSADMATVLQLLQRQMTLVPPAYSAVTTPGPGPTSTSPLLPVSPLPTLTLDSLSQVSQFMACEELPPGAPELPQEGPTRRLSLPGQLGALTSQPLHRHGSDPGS
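Note: peak tail current of the secondary pulse compared with the same well before compound.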

| SMILES | hERG current change (%, negative = inhibition) at 10uM [%] |
| --- | --- |
| C[C@@H]1CCC2[C@](C)(CO)[C@@H](O)CC[C@]2(C)[C@@]12CCC(CO)(CCO)O2 (stereo partly drawn) | 26.8 |
| COc1ccc(-n2ccnc2CN2CCCC(CO)(Cc3cccc(OC)c3)C2)cc1 (stereo not drawn) | -24.2 |
| NS(=O)(=O)c1cc(C(=O)O)c(NCc2ccco2)cc1Cl | 14.7 |
| CC(=O)c1ccc(N2CCN(C(=O)c3nn(Cc4ccccc4)c(=O)c4ccccc34)CC2)cc1 | -75.1 |
| O=C(N/N=C/C=C/c1ccccc1)c1cnccn1 | 6.57 |
| O=C(NC(=S)Nc1ccc(-c2nc3ncccc3o2)cc1)c1ccccc1F | 14.5 |
| Cc1ccccc1NC(=S)Nc1ccc(Br)cc1 | -6.93 |
| O=C(COc1cccc(-n2cnnn2)c1)Nc1ccccc1 | -26.4 |
| O=C(C1CCN(S(=O)(=O)N2CCOCC2)CC1)N1CCOCC1 | -6.69 |
| Nc1c(-c2ccccc2)cnn1-c1cccc(C(F)(F)F)c1 | 1.64 |
| Clc1ccccc1-c1nnc2n1-c1ccccc1SC2 | -3.67 |
| CNC(=O)C1CC(=O)N(Cc2ccc(OC)c(OC)c2)C(=Nc2ccc(OC)cc2)S1 (stereo not drawn) | -6.01 |
| Cc1nc(N2CCOCC2)c2c3c(sc2n1)CCC3 | 10.4 |
| CCn1c(SCC(=O)Nc2ccc(F)cc2)nnc1-c1cnccn1 | -56.8 |
| Cc1ccc(C)c(N2CCN(C(=O)Nc3ccc4c(c3)N(C)C(=O)CS4)CC2)c1 | -21.8 |
| O=C(COc1ccc(NC(=O)c2ccccc2[N+](=O)[O-])cc1)c1ccc(F)cc1 | 2.93 |
| CCCn1c(N)c(C(=O)CSc2nnnn2-c2ccc(O)cc2)c(=O)n(C)c1=O | 5.2 |
| Cn1nc(C(=O)N2CCN(c3ccc(Cl)cc3)CC2)c2c1-c1ccccc1S(=O)(=O)C2 | -51.2 |
| Cc1cccn2c(=O)c3cc(C(=O)NC4CCCC4)sc3nc12 | -22.8 |
| CCOC(=O)C1=C(C)NC(=O)CC1c1ccccc1OC (stereo not drawn) | 7.62 |
| O=C(Nc1nc2ccccc2[nH]1)c1ccc(Cl)c(S(=O)(=O)N2CCCC2)c1 | -9.28 |
| O=c1c2cc(NC(=S)NCc3cccnc3)ccc2nc2n1CCCCC2 | -10.1 |

| SMILES | hERG current change (%, negative = inhibition) at 10uM [%] |
| --- | --- |
| CCn1cc(C(=O)NCCCN2CCCCCC2)c(=O)c2cc(S(=O)(=O)N3CCc4ccccc4C3)ccc21 | -77.7 |
| O=C(C1CCCN1S(=O)(=O)c1cccc2cccnc12)N1CCn2c1nc1ccccc12 (stereo not drawn) | -50.8 |
| Cc1nc(C(=O)Nc2ccccc2Cl)cc2c1[nH]c1ccccc12 | 0.837 |
| CCC(C)c1ccc(NC(=O)CC(C)=O)cc1 (stereo not drawn) | 4.93 |
| CC1CCN(c2c(NCc3ccc(C(=O)N4c5ccccc5CC4C)cc3)c(=O)c2=O)CC1 (stereo not drawn) | -13 |
| CCOC(=O)C(C(=O)Nc1ccc(C)cc1)C1CCCCC1 (stereo not drawn) | 0.407 |
| Cc1cccc(CSc2nnc([C@@H]3CCCN3C(=O)OC(C)(C)C)o2)c1 | 4.85 |
| CCOc1ccc(CCNC(=O)CN(C)S(=O)(=O)c2cccs2)cc1OCC | 10.2 |
| C/C(=N\NC(=O)CC(C)C)c1ccc(Cl)c(Cl)c1 | 30.7 |
| O=C(c1ccc(Cl)cc1)N1CCN(CCOc2ccccc2)CC1 | -60.1 |
| CC1CCCN(Cc2ccc(OCc3ccccc3)cc2)C1 (stereo not drawn) | -43.3 |
| COc1ccc(Br)cc1CN1CCCC(C(=O)N2CCCCCC2)C1.O=C(O)C(=O)O (stereo not drawn) | -62.4 |
| C=CC(=O)N1c2ccccc2Sc2ccc(NC(=O)OCC)cc21 | 0.408 |
| Cc1nc([N+](=O)[O-])cn1CC(O)c1ccc(-c2ccccc2)cc1 (stereo not drawn) | -44.3 |
| CCOc1cccc(=O)c2c(C)n(-c3ccc(C(=O)O)cc3)c(C)c12 | 32 |
| COc1cccc(C(=O)NCC2CCCN2S(=O)(=O)c2ccccc2)c1 (stereo not drawn) | 2.72 |
| CCOc1ccccc1NC(=O)CSc1nnc(-c2ccco2)n1Cc1ccco1 | -63.4 |
| O=C(NCc1cccnc1)c1cc2nc(-c3ccc4c(c3)OCO4)cc(C(F)(F)F)n2n1 | 3.07 |
| O=C(C1CCCN1S(=O)(=O)c1cccc2cccnc12)N1CCN(c2ccccc2)CC1 (stereo not drawn) | -45 |
| Cc1cc(C)c(C(=O)N(C)C2CCCN(Cc3ccccc3F)C2)o1 (stereo not drawn) | -0.652 |
| CCCCNC(=O)[C@H]1C[C@H]1[C@@H](O)[C@H](CO)NC(=O)[C@H](CC(C)C)NC(=O)OC(C)(C)C | 16.1 |
| O=c1[nH]nc(Cc2ccc(Cl)cc2)c2ccccc12 | 8.04 |

| SMILES | hERG current change (%, negative = inhibition) at 10uM [%] |
| --- | --- |
| Cc1cccc(-n2nc(C(=O)c3ccco3)cc(-c3nc4ccccc4[nH]3)c2=N)c1 | -65.7 |
| Cc1sc2ncnc(N3CCC(C(=O)NCC(=O)Nc4ccc(F)c(F)c4)CC3)c2c1C | -67.2 |
| CC(=O)NCCC(=O)Nc1cc(S(=O)(=O)N2CCOCC2)ccc1Oc1ccc(F)cc1 | -30.5 |
| CC1CCCC(C)N1C(=O)COC(=O)C12CC3CC(CC(Cl)(C3)C1)C2 (stereo not drawn) | -18.2 |
| CCOc1ccc(Cl)cc1CNCCCSc1nc(C)cc(C)n1.Cl | -59.6 |
| Br.CCCn1c(=N)n(CC(=O)c2ccc([N+](=O)[O-])cc2)c2ccccc21 | -78.5 |
| C/C(=N\NC(=O)CNc1ccccc1)c1ccccc1 | -12.8 |
| O=C(c1ccc(Oc2ccc([N+](=O)[O-])cc2)cc1)N1CCCCCC1 | -25.5 |
| Cc1ccc(C)c(NC(=O)C(NCC(C)(C)N2CCOCC2)c2ccccc2)c1 (stereo not drawn) | -62.6 |
| O=C(CN1C(=O)C2C3C=CC(C3)C2C1=O)NC1CCCc2ccccc21 (stereo not drawn) | -2.95 |
| Cc1cc(C)cc(Oc2ccc(N)cc2)c1 | -15.1 |
| Cc1cc2oc(=O)cc(CN3CCC(C)CC3)c2c(C)c1Cl | -2.84 |
| O=C(c1ccco1)N1CCN(Cc2nc3ccc([N+](=O)[O-])cc3c(=O)n2-c2ccccc2F)CC1 | -68.3 |
| Cc1cc(-c2nnc(CCC(=O)NCc3ccc(F)c(F)c3)o2)no1 | 2.95 |
| Cc1sc2cc3c(c(C(=O)c4ccccc4)[n+]2c1C)-c1cccc2cccc-3c12.[Br-] | -77.1 |
| Cc1ccc(S(=O)(=O)N2CCC(C(=O)NCCC3=CCCCC3)CC2)cc1C | -11.6 |
| O=C(CN1CCN(c2ccc(Cl)cc2)CC1)Nc1ccc(F)cc1 | -60.9 |
| Cc1nc2sc3c(c2c(=O)n1/N=C/c1ccco1)CCCC3 | 16.8 |
| COc1ccc(NC(=O)[C@H](NC(=O)[C@@H]2Cc3ccccc3CN2)c2ccccc2)cc1 | -50.3 |
| CC(=O)c1ccc(N2CCN(CC(O)COC(c3ccccc3)c3ccccc3C)CC2)cc1 (stereo not drawn) | -41 |
| O=C(NC(NC(=S)Nc1ccccc1)C(Cl)(Cl)Cl)c1cccc(Cl)c1 (stereo not drawn) | 7.91 |
| CC1(C)NC(=O)N(CC(=O)N2CCN(c3cccc(C(F)(F)F)c3)CC2)C1=O | 6.26 |

| SMILES | hERG current change (%, negative = inhibition) at 10uM [%] |
| --- | --- |
| COc1ccc(NC(=S)N(CCC(C)C)C2CCN(C(C)C)CC2)cc1Cl | -68.1 |
| COc1ccc(CNS(=O)(=O)c2cc(-c3cc(C)no3)ccc2C(C)C)cc1 | -14.9 |
| CN(Cc1cn[nH]c1-c1ccc2c(c1)OCO2)C1CCOCC1 | 12.7 |
| Cc1ccc(CS(=O)(=O)CCC(=O)NCCN2CCCCC2C)cc1 (stereo not drawn) | -2.59 |
| CC12CC3CC(C)(C1)CC(C(=O)NCc1ccncc1)(C3)C2 | 9.2 |
| COc1ccc(NC(=O)CN2CCN(C(=O)c3ccco3)CC2)c(OC)c1 | -37.4 |
| CC(=O)OC1CC(c2cc(C(C)(C)C)c(O)c(C(C)(C)C)c2)=NO1 (stereo not drawn) | 0.755 |
| CC(NCC(O)COc1ccc(Br)cc1)c1ccccc1.Cl (stereo not drawn) | 0.452 |
| Cc1cccc(N2CCN(C(=O)c3c(C)nn(Cc4ccccc4Cl)c3C)CC2)c1C | -0.851 |
| CCOC(=O)C1CCCN(C(=O)/C=C/c2ccccc2[N+](=O)[O-])C1 (stereo not drawn) | -12.6 |
| Cc1c(N(C)C)c(=O)n(-c2ccccc2)n1C | 19.1 |
| Cc1c([C@H]2[C@@H](CC#N)C2(C)C)c2ccccc2n1C | -10.4 |
| COc1ccc(C(=O)NC2CCN(C(=S)NCc3ccco3)CC2)cc1 | -29.6 |
| CCN(c1ccccc1)S(=O)(=O)c1ccc(Cl)c(NC(=O)CSc2nnc(C)s2)c1 | -24.2 |
| Cc1noc(C)c1COc1cccc(C(=O)OCC(=O)N2CC(=O)Nc3ccccc32)c1 | -0.541 |
| COc1ccc(CNC(=O)C/C(C)=N/NC(=O)Cc2ccc(OC)cc2)cc1 | 3.39 |
| COc1ccc(NC(=O)CCCN2C(=O)C(c3ccccc3)Oc3cccnc32)cc1OC (stereo not drawn) | 1.23 |
| COc1ccc(C2C(C(=O)N3CCC(C(N)=O)CC3)CC(=O)N2c2ccc(OC)cc2)cc1 (stereo not drawn) | -1.19 |
| O=C(NCC(c1cccs1)N1CCOCC1)c1ccccc1NS(=O)(=O)c1ccc(Br)cc1 (stereo not drawn) | -38.4 |
| COc1cccc2cc(C(=O)NCCN3CCOCC3)c(=O)oc12 | 12.9 |
| CC1CN(S(=O)(=O)c2ccc(C(=O)N3CCc4ccccc43)cc2)CC(C)O1 (stereo not drawn) | 15.9 |

Source: article PMC4336329 (PLoS ONE, 2015)
